Compounds with a hit are over-represented: about 2.3% of the library has one in this group of screens.
Nrf2 activator: qHTS of Nrf2 Activators; AREc32 ARE-luciferase reporter (MCF7-derived line), luminescence, 24 h; Potency, µM (highest dose often 46.1 µM), hits mostly activators; actives 0.31% (n = 410,000); AID 624171, 2012; further: nearly all actives have a fitted effect of over 65% in size
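Each well held 1000 AREc32 cells, which were incubated with compound for 24 hr at 37 deg C after overnight attachment, and ARE reporter activity was quantified by firefly luciferase luminescence.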
miR-21 reporter: qHTS Assay for Modulators of miRNAs and/orActivators of miR-21 | AID 2288, 2010 | Potency, µM (top dose mostly 38.3 µM), most hits filed as activators | HeLa miR-21 FLuc reporter, luciferase, 48 h | 340,000 tested, under 10 active;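 further: miR-21 action dims this reporter so a rising signal means less miR-21 action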
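Using DMEM plus 10% FBS, HeLa miR-21-FLuc cells are incubated with test compounds (final up to about 40uM) for 48 hours; firefly luciferase signal is then imaged following reagent-mediated lysis.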
A549 tox: Nrf2 qHTS screen for inhibitors: counterscreen for cytotoxicity; A549 ARE-Fluc cells, CellTiter-Fluor viability, 18-24 h; AID 504648, 2011; actives 0.16% (n = 390,000); Potency, µM (series often up to 46 µM), actives largely listed as inhibitors
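Cytotoxicity counterscreen: CellTiter-Fluor fluorescence was measured in A549 ARE_Fluc cells after 18-24 h of compound exposure in a concentration series. The subsequent BugLite luminescent read reports ARE-luciferase activity.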
Nrf2 block: Nrf2 qHTS screen for inhibitors; AID 504444, 2011; Potency, µM (top dose mostly 46 µM), hits mostly inhibitors; A549 ARE-Fluc reporter, luciferase luminescence, 18-24 h; actives 2.1% (n = 360,000); further: nearly all actives have a fitted effect of over 60% in size
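A549 ARE_Fluc cells (5000/well, 5% FBS OPTI-MEM) pre-incubated 2 h, then treated with compounds 18-24 h at 37C/5% CO2 in concentration-response. CellTiter-Fluor viability read first; BugLite luciferase luminescence after 15 min at room temperature gives Nrf2 activity.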
Mito fusion act: qHTS Assay for Small Molecule Inhibitors of Mitochondrial Division or Activators of Mitochondrial Fusion | S. cerevisiae fusion-defective mutant growth rescue, CellTiterGlo 48 h | Potency, µM (doses to about 46.1 µM), usual class: activators | actives 0.23% (n = 320,000); further: nearly all actives have a fitted effect of over 45% in size
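Read-out: ATP-based luminescence (CellTiterGlo, 10 min ambient) reporting growth of fusion-defective ts yeast after 48 hours at 37C on glycerol/ethanol YPEG medium in the presence of compound.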
Of the large screens only hits and unclear results are named; the others gave an inactive call; ! = a repeat was not active. The call rests on the fitted dose curve; in most records, active means well fitted curve in the direction sought with a large enough effect; inconclusive means small, poorly fitted or top-dose-only effect, or another doubt; inactive means no such curve, though single readings can be large; an effect the other way counts as inactive or inconclusive.

Cc1c(CC(=O)N2CCN(C(=O)C3COc4ccccc4O3)CC2)c(=O)oc2cc(O)ccc12 (stereo unspecified)	none
CC(=O)NC(c1cc(Cl)c2cccnc2c1O)C(C)C (stereo unspecified)	Nrf2 block 21µM (no result: miR-21 reporter)
O=[N+]([O-])c1cccc(-c2ccc(/C=N/n3c(-c4ccccc4)n[nH]c3=S)o2)c1	none
CN(C)c1cccc(C(=O)OC(C(=O)Nc2ccc([N+](=O)[O-])cc2Br)c2ccccc2)c1 (stereo unspecified)	none
CCC(=O)NC(c1ccco1)c1cc(Cl)c2cccnc2c1O (stereo unspecified)	miR-21 reporter inconclusive, A549 tox inconclusive, Nrf2 block 9.2µM!
Cn1c(=S)[nH]c2cc(C(=O)N3CCN(C(=O)c4ccccc4)CC3)ccc2c1=O	none (no result: Nrf2 activator, miR-21 reporter, Mito fusion act)
O=C(CSCc1cccc(Br)c1)N=Nc1c(O)[nH]c2ccccc12	none
CCc1ccc(NC(=O)C(=O)NCCc2csc(-c3ccc(C(F)(F)F)cc3)n2)cc1	none (no result: Nrf2 block, Mito fusion act)
O=C(Nc1ccccc1C(=O)N/N=C/c1ccco1)c1ccc(F)cc1	Nrf2 activator 2.8µM
CC(=O)c1c(C)oc2c1cc(NS(=O)(=O)c1ccc(Cl)c(C)c1)c1ccccc12	none (no result: Mito fusion act)
Cc1ccc(Cl)c(NC(=O)COC(=O)c2ccccc2C(=O)c2ccc(Cl)c([N+](=O)[O-])c2)c1Cl	A549 tox inconclusive, Nrf2 block 23µM
CC(/C=C(\NC(=O)c1ccccc1)C(=O)N=Nc1c(O)[nH]c2ccc(C)cc12)=C\c1ccccc1	Nrf2 activator 8.9µM, A549 tox inconclusive (no result: Nrf2 block)
Cc1c(C(=O)O)sc2nc(-c3cccs3)cc(C(F)(F)F)c12	Nrf2 block inconclusive, Mito fusion act inconclusive
COc1ccc(Cl)cc1NC(=O)Nc1cccc([N+](=O)[O-])c1C	Nrf2 block 13µM
Cc1cccc(NC(=O)CCC(=O)N/N=C/c2ccco2)c1	none
O=C(NCc1cccnc1)c1ccc(COc2ccccc2Br)o1	none
COc1cc(/C=N/N=C2/C(=O)Nc3ccccc32)cc(OC)c1O	Nrf2 activator 11µM
COc1cccc(-c2nnc3n2N=C(c2c(OC)cccc2OC)CS3)c1OC	none (no result: Nrf2 activator, miR-21 reporter, Mito fusion act)
Cc1ccc(F)cc1NC(=O)/C=C/c1ccc(S(=O)(=O)N2CCOCC2)cc1	Nrf2 block 16µM (no result: miR-21 reporter, Mito fusion act)
COc1ccc(CCNC(=O)C2CCN(S(=O)(=O)c3c(C)noc3/C=C/c3ccc(C)cc3)CC2)cc1OC	none (no result: Nrf2 block, Mito fusion act)
O=S(=O)(NCC(Nc1ccc(Cl)cc1)c1ccccc1)c1ccc(Cl)cc1 (stereo unspecified)	A549 tox inconclusive, Nrf2 block 21µM
Cc1ccc(-n2nnnc2-c2cnc3ccc(Cl)cc3c2-c2ccccc2)cc1	Nrf2 block inconclusive
CCC(=O)NC(c1cc(Cl)c2cccnc2c1O)c1cccn1C (stereo unspecified)	Nrf2 block 26µM (no result: Nrf2 activator, miR-21 reporter, Mito fusion act)
CC(=O)Nc1ccc(NC(=O)/C=C/c2ccc(Cl)cc2)cc1	none
O=C(Nc1ccc(N2CCN(c3ncccc3C(F)(F)F)CC2)nc1)c1cccs1	miR-21 reporter inconclusive, A549 tox inconclusive, Nrf2 block 20.6µM
Cc1ccc(NC(=O)C2CCN(c3ncnc4sc(C)c(C)c34)CC2)cc1S(=O)(=O)N(C)C	Nrf2 block 23.1µM (no result: miR-21 reporter)
CC1CCN(S(=O)(=O)c2ccc3nc(Nc4cccc(F)c4)ccc3c2)CC1	A549 tox inconclusive, Nrf2 block 21µM (no result: Mito fusion act)
COC(=O)Cc1[nH]nc2c1C1(C(=O)N(Cc3ccccc3)c3ccccc31)C(C#N)=C(N)O2 (stereo unspecified)	none
Cc1cccc(N2CCN(C(=O)c3cc4ccc5cccnc5c4[nH]3)CC2)c1C	none (no result: Mito fusion act)
O=C1Nc2ccccc2/C1=C/c1ccccc1F	Nrf2 activator inconclusive
CSc1ncc(Cl)c(C(=O)Nc2ccc(NC(C)=O)cc2)n1	none
Cc1n[nH]c(=S)n1/N=C/c1ccc(-c2ccccc2[N+](=O)[O-])o1	Nrf2 activator 10µM, A549 tox inconclusive (no result: Nrf2 block)
COc1ccc(-n2c(C)nc3cc(C(=O)NC4CCCCCC4)ccc32)cc1	none (no result: Nrf2 block, Mito fusion act)
COc1ccccc1N1CCN(C(=O)CSc2ncnc3scc(-c4ccccc4)c23)CC1	Nrf2 block 18.4µM
COc1cc2c(cc1OC)C1O[C@](CCCCN3C(=O)c4ccccc4C3=O)(C2)OC2=C1C(=O)CC(C)(C)C2	none (no result: Nrf2 activator, A549 tox, Nrf2 block)
CSc1ncc(Cl)c(C(=O)Nc2cccnc2)n1	Nrf2 activator 11.2µM, Mito fusion act inconclusive
Cc1ccc(C)c(NC(=O)C(Cc2ccccc2)n2cccc2)c1 (stereo unspecified)	miR-21 reporter inconclusive (no result: Mito fusion act)
CC(=O)c1c(C)[nH]c(C(=O)CSc2nc3ccccc3n2C)c1C	Nrf2 block 14.6µM
Cc1cccc2cc3c(N)c(C(=O)Nc4ccc(N5CCOCC5)cc4)sc3nc12	Nrf2 block 23µM
Cc1cc(C(=O)COC(=O)c2ccccc2O)c(C)n1CC1CCCO1 (stereo unspecified)	Nrf2 block inconclusive (no result: miR-21 reporter)
COc1ccc(C2C=C(C34CC5CC(CC(C5)C3)C4)NC(=S)N2)cc1 (stereo unspecified)	Nrf2 block inconclusive, Mito fusion act 11µM
CCn1c(=O)n(CC)c2cc(N3CCCCC3)c(NC(=O)Nc3cc(Cl)ccc3OC)cc21	Nrf2 block inconclusive (no result: Mito fusion act)
O=Nc1c(-c2c(O)[nH]c3cc(Br)ccc23)[nH]c2ccccc12	A549 tox 21µM, Nrf2 block 10µM, Mito fusion act 1.8µM!
Cc1cccc(CS(=O)(=O)c2ncc(Cl)c(C(=O)Nc3nnc(C(C)C)s3)n2)c1	miR-21 reporter inconclusive, A549 tox inconclusive
Cc1ccc(C)c(Nc2nn3c(=O)c4ccc(C(=O)NCc5ccccc5)cc4nc3s2)c1	none (no result: Mito fusion act)
CCCCOc1ccc(CNC(=O)c2ccc(NC(=O)N3CCSc4ncccc43)cc2)cc1	none (no result: Mito fusion act)
Cc1csc(-c2coc3cc(O)cc(C)c3c2=O)n1	Nrf2 activator 10µM, Nrf2 block inconclusive
O=C(Nc1cccnc1)c1ccc(COc2ccccc2Br)o1	Nrf2 block 6.5µM
CC(=O)Nc1ccc(NC(=O)c2nc(S(=O)(=O)Cc3ccccc3)ncc2Cl)cc1	miR-21 reporter inconclusive
CCN(CC)S(=O)(=O)c1cc(NC(=O)C2CC(=O)N(Cc3ccccc3)C2)ccc1Cl (stereo unspecified)	Nrf2 block 18.4µM (no result: miR-21 reporter)
NS(=O)(=O)c1ccc(CCNC(=O)CN2CCN(c3cccc(Cl)c3)CC2)cc1	Nrf2 block inconclusive
Cc1onc(-c2ccccc2)c1C(=O)N/N=C/c1ccc([N+](=O)[O-])s1	A549 tox inconclusive, Nrf2 block inconclusive, Mito fusion act 11µM
CC(C)(C)NC(=O)c1cnn(-c2ccccc2)c1C1CCN(C(=O)OC(C)(C)C)CC1	Nrf2 block inconclusive (no result: Mito fusion act)
Cc1ccc(Nc2ccc3cc(S(=O)(=O)N4CCC(C)CC4)ccc3n2)c(Cl)c1	none (no result: Mito fusion act)
Nc1ccccc1N1C(=O)c2cccc3cccc(c23)C1=O	Nrf2 activator 8.9µM, Nrf2 block inconclusive (no result: miR-21 reporter, Mito fusion act)
COc1ccc(Cl)cc1NC(=O)c1cnccn1	Nrf2 activator 12.6µM
CCOc1ccc(C(C)C)cc1S(=O)(=O)Nc1cccc(-c2ccc(N3CCOCC3)nn2)c1	none (no result: Nrf2 block, Mito fusion act)
